Laboratory results from paper PMC5540273 (PLoS ONE, 2017).

Key:
Conditions in all cases: concentration: 1 μM,replicates: in singlicate; n = 1
[1] = system: TYK2(JH2domain-pseudokinase)
TYRO3 = system: TYRO3
ULK1 = system: ULK1
ULK2 = system: ULK2
ULK3 = system: ULK3
VEGFR2 = system: T1, VEGFR2
T1 construct: gene KDR

VPS34 = system: T2, VPS34
T2 construct: gene PIK3C3

VRK2 = system: VRK2
WEE1 = system: WEE1
WEE2 = system: WEE2
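Also: KINOMEscan kinase panel screen.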

Structure (SMILES)	%Inh [1] [%]	%Inh (TYRO3) [%]	%Inh (ULK1) [%]	%Inh (ULK2) [%]	%Inh (ULK3) [%]	%Inh (VEGFR2) [%]	%Inh (VPS34) [%]	%Inh (VRK2) [%]	%Inh (WEE1) [%]	%Inh (WEE2) [%]
C[C@@H](Oc1cc(-n2cnc3ccc(-c4ccncc4)cc32)sc1C(N)=O)c1ccccc1Cl [GSK483724]	42	0	6	0	7	8	96.4	0	46	1
CN1CCN(CCNc2nc3cc(Oc4ccc(NC(=O)Nc5cc(C(F)(F)F)ccc5F)cc4)ccc3[nH]2)CC1.Cl.Cl [GW768504]	0	0	0	0	0	58	17	0	8	2
OCCn1cc(-c2cnc3nnn(Cc4ccc5ncccc5c4)c3n2)cn1	0	0	0	0	0	0	17	0	0	0
CCNCC(Cc1ccccc1)NC(=O)c1cc(Br)c(-c2ccnc3[nH]ccc23)s1.Cl.Cl (stereo not shown) [GSK1383280]	10	0	0	0	8	36	0	0	0	7
Cn1ccc2ncnc(Oc3ccc(NC(=O)Nc4cccc(C(F)(F)F)c4)c(Cl)c3)c21	0	0	0	0	1	98.2	0	0	3	9
Cn1ccc2ncnc(Oc3ccc(NC(=O)Nc4cncc(C(F)(F)F)c4)c(Cl)c3)c21	0	0	0	0	99.9	98.5	0	0	0	7
CCn1c(-c2nonc2N)nc2cncc(Br)c21 [SB-738004]	18	0	14	13	3	37	36	35	13	0
CS(=O)(=O)c1cccc(CNc2nc(Nc3ccc4c(c3)[C@@H]3C[C@@H]4CNC3=O)ncc2C(F)(F)F)c1	0	0	89	77	99.9	98.1	0	37	2	30
CCn1c(-c2nonc2N)nc2cncc(CNC3CCNCC3)c21.Cl [SB-747651]	47	0	17	0	6	0	0	9	8	7
Cc1n[nH]c2cc(Nc3ccnc(Nc4cccc(CN5CCOCC5)c4)n3)ccc12 [GW682569]	99.2	0	1	0	55	45	18	27	10	0
COc1ccc(Nc2nccc(N3CCC(NC(=O)c4cccc(C#N)c4)C3)n2)cc1 (stereo not shown) [GSK1379730]	18	0	0	0	10	0	46	0	0	6
CCOC(=O)N1CCC(n2cnc(-c3ccc(F)cc3)c2-c2ccnc(N)n2)CC1 [SB-219952]	67	20	4	26	8	3	35	27	0	0
CNC(=O)c1ccccc1Nc1nc(Nc2cccc(CS(C)(=O)=O)c2)ncc1C.O=CO [GSK1520489]	98.9	72	98.6	65	99.9	96.3	77	36	98.1	99.9
CCN1CCN(CCCC(=O)Nc2n[nH]c3nc(-c4ccc(O)cc4)c(Br)cc23)CC1 [SB-731579]	0	0	0	0	6	0	0	69	0	29
O=C(Nc1ccc(Oc2ccc3nc(NC(=O)C4CC4)cn3n2)c(F)c1)c1cccn(-c2ccccc2)c1=O	0	74	0	0	0	98.2	44	0	14	0
O=C1NCCc2[nH]c(-c3ccncc3)cc21	41	0	25	32	18	25	25	19	13	0
COc1cccc(OC)c1C(=O)Nc1cccc(-c2nn3ccccc3c2-c2ccnc(Nc3cccc(F)c3)n2)c1 [GSK361065]	0	79	0	13	0	18	0	0	9	12
O=C(Nc1n[nH]c2cc(-c3ccco3)ccc12)C1CC1 [SB-737447]	0	0	11	0	20	6	16	0	0	2
CC(C)S(=O)(=O)N1CCN(Cc2ccc3c(c2)nc(NC(=O)c2ccsc2)n3C[C@H](O)c2ccccc2)CC1 [GW635815]	8	31	82	60	92.1	3	18	11	29	6
CN(c1cccc(CNc2nc(Nc3ccc4c(c3)CC(=O)N4)ncc2C(F)(F)F)c1)S(C)(=O)=O	0	0	72	45	40	37	0	12	0	0
C[C@@H]1CNc2c(sc3ccc4nc(-c5ccc(O)cc5)ccc4c23)C(=O)N1	23	0	38	63	24	11	9	17	17	0
COC(=O)Nc1nc2cc(Oc3ccc(NC(=O)Nc4cc(C(F)(F)F)ccc4Cl)cc3)ccc2[nH]1.Cl [GW697465]	30	3	17	0	10	64	35	4	8	11
Cc1ccc(C(=O)Nc2ccc(Oc3ccc4nc(NC(=O)C5CC5)cn4c3)c(F)c2)c(=O)n1-c1ccccc1	0	81	0	0	7	99.1	43	0	0	0

Structure (SMILES)	%Inh [1] [%]	%Inh (TYRO3) [%]	%Inh (ULK1) [%]	%Inh (ULK2) [%]	%Inh (ULK3) [%]	%Inh (VEGFR2) [%]	%Inh (VPS34) [%]	%Inh (VRK2) [%]	%Inh (WEE1) [%]	%Inh (WEE2) [%]
CC(=O)c1c(-c2ccncc2)[nH]c(-c2ccncc2)c1C [GW493036]	90	0	3	0	10	0	50	55	17	0
Cn1ccc2ncnc(Oc3ccc(NC(=O)Nc4cccc(C(F)(F)F)c4)c(F)c3)c21	0	3	0	0	0	99.1	0	0	43	0
Cc1ccn2nc(-c3ccc(F)cc3)c(-c3ccncc3)c2c1.Cl [GW457859]	25	0	0	0	0	19	51	0	7	0
Cl.c1ccc(Oc2ccc(Nc3ccnc4cc(-c5ccc(CN6CCNCC6)o5)ccc34)cc2)nc1 [GW567142]	10	0	0	16	0	25	0	0	8	0
CC(C)c1nc(-c2cccc(NS(=O)(=O)c3ccccc3)c2)c(-c2ccnc(Nc3ccc4c(c3)CN(C)CC4)n2)s1 [GSK1649598]	28	79	42	67	48	90.1	0	0	0	0
CN1CCN(CCCNc2nccc(-c3c(-c4ccc(F)cc4)nn4cc(C(N)=O)ccc34)n2)CC1 [GW622475]	40	0	8	0	0	9	19	0	2	0
NC(=O)c1ccc(-c2cc3ncnc(SCC(=O)O)c3s2)cc1	42	0	0	0	11	0	0	0	0	0
CN(c1ccccc1CNc1nc(Nc2ccc3c(c2)CC(=O)N3)ncc1C(F)(F)F)S(C)(=O)=O	0	0	71	69	40	28	0	0	0	0
COc1cc2nccc(Nc3ccc(Oc4ccccc4)cc3)c2cc1OC.Cl [GI261656]	12	0	0	0	0	23	10	5	0	0
CC(C(=O)NC1CCN(c2ccnc(Nc3ccc(F)cc3)n2)C1)c1ccc(Cl)cc1 (stereo not shown) [GSK1379713]	0	0	7	0	2	3	4	0	6	13
Cc1ccc(Nc2ccnc(Nc3ccc4c(c3)CS(=O)(=O)C4)n2)cc1O.Cl [GW579362]	99.5	79	55	2	99.5	93.6	76	0	50	98.3
Cc1ccc(CC(=O)N2CCc3cc(-c4cn(C)c5ncnc(N)c45)ccc32)cc1 [GSK2634758]	17	0	11	35	6	0	0	19	0	0
Cn1cc(-c2cccc3c(N)c(C(N)=O)nnc23)cn1	80	0	23	14	21	13	46	1	3	18
CCCC(=O)Nc1n[nH]c2ncccc12 [SB-601436]	0	0	0	18	0	0	0	0	0	0
NC(=O)Nc1sc(-c2ccc(F)cc2)cc1C(N)=O [GW789449]	100	16	32	40	55	19	22	0	30	11
Cl.Cl.NC[C@H](CC1CCCCC1)NC(=O)c1ccc(-c2ccnc3[nH]ccc23)s1 [GSK1581428]	0	0	31	0	13	0	9	26	8	30
COc1cccc(C2=C(Nc3cccc(Cl)c3)C(=O)NC2=O)c1 [SB-341556]	46	21	42	7	12	0	0	0	5	0
CN(c1ccc2c(c1)nc(NCc1ccc(F)cc1)n2C)c1ccnc(Nc2ccc(CS(C)(=O)=O)cc2)n1.Cl [GW813244]	12	4	28	13	21	98.3	30	6	0	7
O=c1[nH]cc(-c2ccc(O)cc2)c2sc(-c3ccncc3)cc12 [GSK1033723]	16	8	8	2	6	0	0	0	3	0
COc1cc2c(Nc3ccc(NC(=O)c4ccccc4)cc3)ncnc2cc1OCCCN1CCOCC1 [GSK301329]	0	13	7	0	13	6	2	0	19	9
Cc1cccc2c(-c3ccncc3)c(-c3ccc(F)cc3)nn12.Cl [GW461487]	0	0	0	0	1	0	18	0	8	11
COc1cccc(CNC(=O)NC2CCN(c3ccnc(Nc4cc(OC)c(OC)c(OC)c4)n3)C2)c1 (stereo not shown) [GSK1379765]	43	0	0	0	90	13	0	0	30	9
Cn1ccc2ncnc(Oc3ccc(NC(=O)Nc4cnn(C(C)(C)C)c4)c(Cl)c3)c21	3	0	0	7	0	99.1	16	0	0	5

Structure (SMILES)	%Inh [1] [%]	%Inh (TYRO3) [%]	%Inh (ULK1) [%]	%Inh (ULK2) [%]	%Inh (ULK3) [%]	%Inh (VEGFR2) [%]	%Inh (VPS34) [%]	%Inh (VRK2) [%]	%Inh (WEE1) [%]	%Inh (WEE2) [%]
c1ccc(Oc2ccc(Nc3ccnc4ccc(-c5ccccn5)cc34)cc2)cc1 [GW407034]	15	0	49	0	5	0	0	0	15	0
O=C(NCC1CC1)c1ccc(-c2cc(C(=O)NC3CC3)ccc2F)cc1 [GW810445]	2	0	1	0	3	0	16	19	0	0
Nc1nccc(-c2ccc3c(N)n[nH]c3c2)n1 [GSK1034945]	52	0	41	13	4	0	0	0	35	0
Cn1ccc2ncnc(Oc3ccc(NC(=O)Nc4ccnc(C(F)(F)F)c4)c(Cl)c3)c21	0	0	0	0	0	98.5	0	0	0	30
Cc1ccc2c(-c3ccnc(Nc4ccc(C(F)(F)F)cc4)n3)cnn2n1 [GW819776]	69	0	0	0	21	0	48	31	6	0
CSc1nccc(-c2c(-c3ccc(F)cc3)ncn2CCCN2CCOCC2)n1.Cl [SB-217146]	22	0	12	36	14	7	16	30	0	1
O=C(Nc1cccc(Oc2ccc3nccn3n2)c1)Nc1cccc(C(F)(F)F)c1	1	0	0	0	3	–	14	0	0	9
C[C@@H](Oc1cc(-n2cnc3cc(-c4cnn(C)c4)ccc32)sc1C(N)=O)c1ccccc1Cl [GSK580432]	0	11	14	10	11	61	74	0	26	5
Cc1nnc(-c2ccc3occ(-c4ccc(S(C)=O)cc4)c3n2)o1 (stereo not shown)	0	0	0	0	0	0	17	0	0	21
CS(=O)(=O)Nc1ccc(-c2ccnc3[nH]ccc23)cc1 [GSK993273]	24	0	64	10	95.4	48	31	0	5	0
CS(=O)c1ccc(-c2coc3ccc(-c4n[nH]c(=O)o4)cc23)cc1 (stereo not shown)	47	0	35	0	0	17	94.3	0	2	16
O=C(NOCC1CC1)c1cc(Br)c(F)c(F)c1Nc1ccc(I)cc1Cl	0	0	0	0	10	0	0	0	0	0
C[C@@H]1CNc2c(sc3ccc4nc(-c5ccncc5)ccc4c23)C(=O)N1	59	0	26	27	0	13	0	0	0	0
COC(=O)c1cccc(NC(=O)NC2CCN(c3ccnc(Nc4cc(OC)c(OC)c(OC)c4)n3)C2)c1 (stereo not shown) [GSK1379767]	18	0	0	0	58	15	0	25	8	0
N#Cc1cccc(C(=O)NC2CCN(c3ccnc(Nc4ccc(F)cc4)n3)C2)c1 (stereo not shown) [GSK1379708]	12	0	7	0	0	0	0	0	12	6
COc1cc2ncn(-c3cc(OCC4CCCCC4)c(C(N)=O)s3)c2cc1OC [GSK204559]	15	0	9	0	25	4	20	0	0	25
C[C@@H](Oc1cc(-n2cnc3cc(-c4ccncc4)ccc32)sc1C(N)=O)c1ccccc1Cl [GSK479719]	46	15	32	3	18	40	32	0	1	0
O=C(Nc1ccccc1)c1cccc(Oc2ccc3nccn3n2)c1	18	29	0	0	0	–	6	0	0	0
Cc1cccc(-c2nc(Nc3ccncc3)c3sccc3n2)n1 [GW869641]	75	0	43	29	45	35	32	39	20	11
COC(=O)c1cccc(NC(=O)NC2CCN(c3ccnc(NCc4ccc(F)cc4)n3)CC2)c1 [GSK1379860]	5	17	20	0	15	8	17	7	8	8
O=C(Nc1cccc(C(F)(F)F)c1)c1cccc(Oc2ccc3nccn3n2)c1	44	2	2	10	23	–	35	0	13	7
